Test results as given in PubChem BioAssay (NCI).
This is part of a sample that, as a whole, favours compounds with a hit. Of some 83,000 tested, about 20% had one in any assay.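 96-well plates, one dose, 48 hours. Percent growth reported; active if below 10.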 Calls of active or inactive are those of the source.

What follows are compounds tested on M14 melanoma (assay: NCI-60 one-dose screen, 48 h (100 = growth as untreated, 0 = no growth, -100 = all killed)). Conditions: 10 µM.
Method: Growth inhibition of the M14 human tumor cell line is measured as a screen for anti-cancer activity. Cells are grown in 96 well plates and exposed to the test compound for 48 hours. Compounds are tested at a single concentration, which is 10^-5 M for most compounds. The reported endpoint is percent growth (GI% or GIPRCNT), where numbers from 0 - 100% represent growth inhibition, and numbers from -100% - 0 represent cell death. For example, a value of 40 represents 60% growth inhibition. A value of 0 means no net growth occurred over the course of the experiment. A value of -40 indicates 40% of cells at the beginning of the experiment died by the end of the experiment. A value of -100 means all cells are dead at the end of the experiment.
NCI-60 Human Tumor Cell Lines Screen was performed using the standard one-dose NCI protocol, which is described in more detail at https://dtp.cancer.gov/discovery_development/nci-60/default.htm.
Compounds with GIPRCNT values below 10 were considered active. Activity score was based on GIPRCNT using the following formula: […]
Score is 0 for GIPRCNT values of 100 or above, 50 for GIPRCNT values of 0, and 100 for GIPRCNT values of -100.
For `CCCCCCCCCCCCCCCCCCCC(=O)NCCc1c[nH]c2ccc(O)cc12`, the growth was 101% (inactive).
With `CCOC(=O)C1=C(N)N(c2ccc(Cl)cc2)C2=C(C(=O)CC(C)(C)C2)C1c1ccc(N2CCOCC2)cc1` (stereo not given) the growth was 103% (inactive).
`COc1cc(OC(F)(F)F)ccc1C(=O)Nc1sc2c(c1C#N)CCC(=O)C2` was tested, and the growth was 64.4% (inactive).
For `CCOC(=O)C1=C(N)N(c2ccccc2)C2=C(C(=O)CC(C)(C)C2)C1c1ccc(Cl)cc1` (stereo not given), the growth was 28.2% (inactive).
For `COc1ccc(N(C)c2cc(C#N)nc3ccccc23)cc1N`, the growth was 26.5% (inactive).
In the case of `Cc1ccc(C(=O)NCCCNc2nc(Nc3ccc(N4CCN(C)CC4)cc3)nc3ccsc23)cc1`, the growth is reported as -7.88% (active).
In the case of `COc1ccc2nc(Cl)c(-c3cc(-c4ccccc4)nc(=S)[nH]3)cc2c1`, the growth is reported as 16.5% (inactive).
In the case of `Cc1ccc(NC(=O)c2ccc(-n3c(=O)[nH]c4ccccc4c3=O)cc2)cc1`, the growth is reported as 101% (inactive).
With `O=C(/C=C/Nc1ccccc1)c1ccc2c(c1)Nc1ccccc1S2` the growth was 93.8% (inactive).
In the case of `COc1ccc2c3nc4cc(C)c(C)cc4nc3n(CCN(C)C)c2c1`, the growth is reported as -73.5% (active).
In the case of `CC(=O)C1=C(C)NC(SCC(=O)Nc2ccc(S(=O)(=O)Nc3cc(C)on3)cc2)=NC1c1ccccc1` (stereo not given), the growth is reported as 108% (inactive).
For `COc1ccc(/C=N/N=C(\C)c2ccc3c(c2)Nc2ccccc2S3)cc1O`, the growth was 49.3% (inactive).
With `O=C(Cc1ccc2c(c1)CN(C1CCC(=O)NC1=O)C2=O)NCc1cccc2ccccc12` (stereo not given) the growth was -70.8% (active).
In the case of `O=c1nc(-c2ccccc2)cc(-c2cc3ccccc3nc2Cl)[nH]1`, the growth is reported as 38.6% (inactive).
In the case of `COc1ccccc1[C@H]1C(C(=O)c2ccc(Cl)cc2)C2(N[C@@H]1c1ccccc1)C(=O)Nc1ccccc12` (stereo not given in full), the growth is reported as 5.88% (active).
In the case of `O=c1[nH]n(C(=S)N/N=C/c2ccc(F)cc2)c(=O)c2ccccc12`, the growth is reported as 78.1% (inactive).
`COc1ccc(C(=O)/C=C/c2cc(F)cc(C(F)(F)F)c2)cc1S(N)(=O)=O` was tested, and the growth was -68.4% (active).
`COc1ccc2[nH]cc(/C=N/Nc3cccc(Cl)n3)c2c1` was tested, and the growth was 49.5% (inactive).
`CN(C(=O)c1ccc(C(C)(C)C)cc1)c1sc2c(c1C#N)CCC(=O)C2` was tested, and the growth was 19.3% (inactive).
In the case of `Cc1cc2nc3c4ccccc4n(CCO)c3nc2cc1C`, the growth is reported as 84.6% (inactive).
`CC(C)(C)c1ccc(NCc2cn(-c3ccc(C(=O)O)cc3)nc2-c2ccc(C#N)cc2)cc1` was tested, and the growth was 30.1% (inactive).
In the case of `Cc1cc(C)nc(/N=C(\N)Nc2ccc(S(=O)(=O)Nc3nc(C)cc(C)n3)cc2)n1`, the growth is reported as 111% (inactive).
For `CN1CCN(c2ccc(Nc3nc(NCCNC(=O)c4ccc(C(F)(F)F)cc4)c4sccc4n3)cc2)CC1`, the growth was -54.4% (active).
`Cc1noc2c(Cc3ccccc3)nn(CC(=O)N/N=C/c3ccc(Br)cc3)c(=O)c12` was tested, and the growth was 101% (inactive).
In the case of `O=C(/C=C/Nc1ccc(F)cc1F)c1ccc2c(c1)Nc1ccccc1S2`, the growth is reported as 66.4% (inactive).
`COc1ccc(-c2cc(C(=O)N=Nc3c(O)[nH]c4ccc(Br)cc34)c3ccccc3n2)cc1` was tested, and the growth was 42.6% (inactive).
In the case of `CCOc1ccc(Nc2nc3ccccc3nc2Nc2ccc(OCC)cc2)cc1`, the growth is reported as 37.6% (inactive).
In the case of `COC[C@@H](CC(C)C)N=C1N/C(=C\c2ccc3ncsc3c2)C(=O)N1C`, the growth is reported as 38.1% (inactive).
With `CCCn1c(O)c(N=Nc2nc(-c3cc4ccccc4oc3=O)cs2)c2cc(Br)ccc21` the growth was 97.6% (inactive).
For `Nc1cccnc1/C=N/NC(=S)NCCNC(=O)c1ccc(-n2nc(-c3ccccc3O)nc2-c2ccccc2O)cc1`, the growth was -39% (active).
In the case of `O=C(CSc1nnc(-c2c[nH]c3ccccc23)n1-c1ccccc1)c1ccc(Br)cc1`, the growth is reported as 51% (inactive).
For `COc1cc(Cn2c(C(F)(F)F)cc3c(Cl)ncnc32)ccn1`, the growth was -25.6% (active).
With `Cc1ccc(/C=C(\C#N)n2nnc3c(F)cccc32)cc1` the growth was 36.6% (inactive).
With `COc1cc(C2CC(c3ccccc3)=Nc3c(N)nc(N)nc3N2)ccc1Oc1nc(Nc2ccc(F)cc2)nc(N(C)C)n1` (stereo not given) the growth was 46.6% (inactive).
In the case of `C=CC(=O)Nc1ccc(C(=O)/C=C/c2ccc(N(C)CCF)cc2)c(O)c1`, the growth is reported as -56.3% (active).
In the case of `CC(=O)Nc1ccc(-c2cn(-c3cccc(C(=O)Nc4cccc(OC(F)(F)F)c4)c3)nn2)cn1`, the growth is reported as 80.4% (inactive).
In the case of `Cc1ccc(C(C)C)cc1NC(=O)c1ccccc1N(C)C`, the growth is reported as 93.9% (inactive).
For `Cn1cc(/C=N/Nc2cccc(Cl)n2)c2ccccc21`, the growth was 55.4% (inactive).
`COc1cccc2nc(Nc3ccc(F)c(NC(=O)c4ccc(CN5CCN(C)CC5)c(C(F)(F)F)c4)c3)ccc12` was tested, and the growth was -12% (active).
In the case of `COc1ccc2[nH]c(O)c(N=NC(=O)c3cc(-c4ccc(C)cc4)nc4ccccc34)c2c1`, the growth is reported as 99.1% (inactive).
